This is a sample that favours compounds with a hit; in the whole collection about 1.8% have one here.
Myeloid diff 2: myeloid differentiation induction; actives 1% (n = 360,000); calls only at 10 µM; ER-HoxA9 myeloid progenitors, lysozyme-GFP differentiation, flow cytometry; AID 624256;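 active = normalized GFP-positive differentiation at or above the plate's own cutoff, the solvent-only control mean plus 3 SD; inconclusive = no clear call, values can overlap the other calls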;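 note: cells exposed to compound for four days before flow analysis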
Exocytosis inh: lytic granule exocytosis inhibition | actives 0.66% (n = 360,000) | TALL-104 LAMP-1 surface exposure, flow cytometry; cells stimulated with thapsigargin and PMA | inhibition, % at 10 µM;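 active = inhibition above about 55%, limit read from the data; inconclusive = no clear call, values can overlap the other calls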
ABCB6 inh MLPCN: inhibitors of human ABC transporter ABCB6 | actives 0.19% (n = 360,000) | K562-ABCB6 porphyrin accumulation, flow cytometry, 1 h; hits give low values | fluorescence ratio to DMSO, % at 10 µM;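 active = fluorescence ratio to DMSO below 75%, the collection mean minus 3 SD; inconclusive = too few cells collected in the well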;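 note: signal is porphyrin accumulated inside mitochondria; 100% equals median channel fluorescence of DMSO control wells; lower ratio means ABCB6 inhibition with less porphyrin fluorescence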
Target sequence (Q9NP58 whole entry, looked up): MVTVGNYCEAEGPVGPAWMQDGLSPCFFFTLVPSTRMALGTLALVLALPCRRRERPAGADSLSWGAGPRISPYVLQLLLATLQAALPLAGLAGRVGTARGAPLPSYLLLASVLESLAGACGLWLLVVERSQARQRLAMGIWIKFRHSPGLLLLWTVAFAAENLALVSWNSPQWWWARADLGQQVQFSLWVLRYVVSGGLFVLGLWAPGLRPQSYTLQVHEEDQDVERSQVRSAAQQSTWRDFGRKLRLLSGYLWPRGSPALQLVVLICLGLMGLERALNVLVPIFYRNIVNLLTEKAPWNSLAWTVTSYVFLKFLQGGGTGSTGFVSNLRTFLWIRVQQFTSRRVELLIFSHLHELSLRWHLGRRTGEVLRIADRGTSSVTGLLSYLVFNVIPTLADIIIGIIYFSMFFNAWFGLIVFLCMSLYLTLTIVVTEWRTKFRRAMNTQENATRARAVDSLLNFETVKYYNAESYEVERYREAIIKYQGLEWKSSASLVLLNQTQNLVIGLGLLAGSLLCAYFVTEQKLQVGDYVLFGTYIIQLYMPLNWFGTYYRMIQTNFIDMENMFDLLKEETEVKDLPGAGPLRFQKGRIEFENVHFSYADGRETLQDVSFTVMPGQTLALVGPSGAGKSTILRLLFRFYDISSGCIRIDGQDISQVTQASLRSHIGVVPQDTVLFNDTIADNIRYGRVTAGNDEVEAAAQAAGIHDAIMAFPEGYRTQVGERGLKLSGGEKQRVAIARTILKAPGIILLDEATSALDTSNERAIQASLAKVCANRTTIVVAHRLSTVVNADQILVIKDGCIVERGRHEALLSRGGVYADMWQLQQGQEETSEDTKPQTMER
* = called active by the depositor; i = inactive; ? = inconclusive; / = not tested or not shown; + = active, no number; ! = not confirmed by another sample.

SMILES	Myeloid diff 2	Exocytosis inh	ABCB6 inh MLPCN
COc1ccc(S(=O)(=O)N2c3ccccc3NC(=O)CC2C)cc1 (centres undefined)	i	3	94
CCCNCc1cc(Br)ccc1OCC(=O)NCCc1ccccc1	i	0	99
Cc1ccc(-c2nsc(SCC(=O)NCC3CCCO3)n2)cc1 (centres undefined)	i	0	84
CC(=O)O[C@]1(C(C)=O)CC[C@H]2[C@@H]3C=CC4=CC(=O)C=C[C@]4(C)[C@H]3CC[C@@]21C	i	-3	96
CCCNC(=O)Cn1c(=O)/c(=C/c2ccc(-c3ccc([N+](=O)[O-])cc3)o2)s/c1=C\C(=O)C(C)(C)C	+	-1	i
COc1cc2nc(Nc3cccc(F)c3)nc(N)c2cc1OC	i	62*	92
COc1cccc(-c2cnc3c(NC(C)=O)cc(-c4ccc(S(C)(=O)=O)cc4)cn23)c1	i	-21	94
O=C(Nc1ccccc1)OCC1COC(c2ccccc2)(c2ccccc2)O1 (centres undefined)	i	1	94
CC(=O)Oc1ccc(C23c4ccccc4C2(OC(C)=O)c2cc(OC(C)=O)ccc23)cc1 (centres undefined)	i	-10	119
CC(Oc1cccc(Cl)c1)C(=O)N(C)CC(=O)Nc1ccc(N2CCOCC2)cc1 (centres undefined)	i	-14	100
C=CCN(CC=C)c1nc2ccccc2nc1C(C#N)C(=O)OC(C)C (centres undefined)	+	-2	120
COc1cccc(Nc2ncccc2C(=O)NCc2ccccc2)c1	+	-6	182
COc1ccc(Br)cc1CNC(=O)CCCc1cn(C)c2ccccc12	+	-1	97
O=C1c2ccccc2S(=O)N1c1cccc(F)c1 (centres undefined)	i	4	101
O=S(=O)(c1ccc(N2CCN(c3ccc(F)cc3)CC2)cc1)N1CCCC1	i	-4	99
O=C(Nc1cc(Cl)ccc1N1CCCC1)C1=COCCO1	i	-5	96
CCCCCCC(=O)N(O)C1CC(=O)N(c2ccc(Cl)cc2)C1=O (centres undefined)	i	72*	100
Nc1ccccc1NC(=O)c1ccccc1	i	-2	98
CCN(CC(=O)Nc1ccccc1OC)C(=O)c1ccc(NS(=O)(=O)c2ccc(C(C)=O)cc2)cc1	i	-2	98
CN(C)c1ccc(N=C/C=C2\N(C)c3ccccc3C2(C)C)cc1	+	-1	229
O=S(=O)(NCC1CC1)c1cccc(S(=O)(=O)N2CCCC2)c1	+	1	102
O=S1(=O)C=C(SCCN2CCCCC2)c2ccccc21	i	63*	94
CCSc1nnc(NC(=O)[C@@H](NC(=O)c2cc(OC)cc(OC)c2)C(C)C)s1	/	1	97
CC1(C(=O)NCc2ccccc2Br)CCN1C(=O)C1(c2ccc(Cl)cc2)CC1 (centres undefined)	i	-1	96
COc1ccc(C(=O)O/N=C2\C(=O)N(C)c3ccccc32)cc1	i	66*	95
SMILES	Myeloid diff 2	Exocytosis inh	ABCB6 inh MLPCN
COc1ccccc1OCc1nnc(SCC(=O)N2CCCCC2)o1	i	6	99
CC1(c2nnnn2-c2ccc3c(c2)OCCO3)CCC(=O)N1CC1CCCCC1 (centres undefined)	i	0	95
COC(=O)C(CCSC)NC(=O)c1cn(-c2ccc(OC)cc2)c(=O)c2ccccc12 (centres undefined)	i	1	97
CCCOc1cccc(C2C(C(=O)c3ccco3)=C(O)C(=O)N2c2nnc(C)s2)c1 (centres undefined)	/	-14	99
Cc1sc2nc(SCC(=O)Nc3c(C)n(C)n(-c4ccccc4)c3=O)n(C)c(=O)c2c1C	i	-1	95
O=C(NCC(c1ccco1)N1CCCC1)c1cn(-c2ccccc2)nc1-c1ccc(F)cc1 (centres undefined)	i	15	100
O=C1CS(=O)(=O)N(Cc2cccc(F)c2)c2ccc(Br)cc21	i	-6	113
N#CCCSCc1ccc2oc(C(=O)O)cc2c1	i	-5	103
CCOc1ccccc1OCCCCCc1c(C)n[nH]c1C	+	-1	104
COc1ccccc1Cc1c(-c2ccc(C#N)cc2)nc2ccc(C)cn12	i	8	119
O=C(CCCOc1ccc(Cl)cc1Cl)N/N=C/c1cccc([N+](=O)[O-])c1	i	1	104
Cc1nc2ccc(NS(=O)(=O)c3ccc4c(c3)OCCO4)cc2s1	+	-5	95
COc1cccc(C(=O)NCC(C)(C)SCc2ccc(F)cc2)c1	i	-7	101
O=C(COc1ccc(S(=O)(=O)N2CCCC2)cc1)Nc1ccc(F)cc1	i	-4	96
CN(CC(=O)Nc1cc(Cl)ccc1-n1cncn1)Cc1ccccc1N1CCOCC1	i	2	96
C=CCn1nnnc1SCC(=O)Nc1cccc(C(F)(F)F)c1	+	-9	105
O=C(COC(=O)c1ccc([N+](=O)[O-])s1)NCc1ccccc1	i	-2	120
O=C(c1ccc(C(=O)N2CCCc3ccccc32)s1)N1CCCc2ccccc21	i	-4	94
Cc1c(N=Cc2ccco2)c(=O)n(-c2ccccc2)n1C	i	1	103
CC1CC(C)CN(CC(=O)c2c[nH]c3ccccc23)C1 (centres undefined)	+	3	168
Cc1cc(=O)[nH]c2sc(C(=O)N3c4ccccc4CC3C)c(N)c12 (centres undefined)	i	2	105
O=C1NN(c2ccccc2)C(=O)/C1=C\c1cccn1-c1ccc(Cl)c([N+](=O)[O-])c1	+	-3	106
CCOC(=O)CCSc1nc(C)cc(C(F)(F)F)c1C#N	+	-2	244
CN(C)c1ccc(-c2ccnc3c2CC(C)(C(=O)NCCC(F)(F)F)O3)cc1 (centres undefined)	i	-4	93
COc1cc2[nH]c(=S)nc(NCC3CCCO3)c2cc1OC (centres undefined)	i	-4	93
SMILES	Myeloid diff 2	Exocytosis inh	ABCB6 inh MLPCN
Cc1cc(/C=C2\SC(=S)N(C)C2=O)c(C)n1-c1ccccc1O	+	9	127
O=C(NCc1ccc(F)cc1)c1cccnc1C(=O)O	i	-10	101
CCOc1ccc(NC(=O)CSc2nc(=O)n(Cc3cccnc3)c3c2CCC3)cc1	i	3	96
O=C(Nc1ccc(Cl)c(Cl)c1)c1ccc(Cl)c(Cl)c1	i	3	96
CC1(c2ccc3c(c2)OCCO3)NC(=O)N(CC(=O)Nc2ccccc2SCC#N)C1=O (centres undefined)	+	6	181
COc1ccc(NC(=O)CN(C)S(=O)(=O)c2ccccc2)cc1	i	0	88
Cc1onc(-c2ccccc2)c1C(=O)NNC(=S)NC(=O)/C=C/c1ccccc1	i	-4	74*

Screening results deposited in PubChem by NMMLSC.
